Tau filament bind = qHTS Assay for Tau Filament Binding; recombinant tau filaments, thioflavin S fluorescence, 15 h; filaments grown with octadecylsulfate alongside compound; Microtubule-associated protein tau (Homo sapiens), P10636; 71,000 compounds, 2% hits; Potency, µM (top dose mostly 57.1 µM), for the others: top-dose activity change, negative = inhibition;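 further: actives lower thioflavin S fluorescence by blocking filaments or displacing dye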
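Recombinant tau protein (human, 1 uM final) plus 30 uM ODS in HEPES pH 7.4 with NaCl, DTT and thioflavine S. Compound present from the start; fluorescence at 510 nm after 15 h, 37 C.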
ERK AVP block = qHTS Assay for Inhibitors of the ERK Signaling Pathway using a Homogeneous Screening Assay; HEK293-V1b, vasopressin-stimulated pERK AlphaScreen; Potency, µM (titrated, usually from 57.5 µM), for inactives: top-dose activity, negative = inhibition, usual class: inhibitors; 72,000 compounds, 0.99% hits; AID 995, 2007; further: nearly all actives have a fitted effect of over 55% in size
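Overnight-seeded V1b-HEK293 cells in 1% FBS got compound, then vasopressin (25 nM final, 5 min, 37C), then lysis buffer. AlphaScreen detection of phospho-ERK; activity normalized to basal and full-stimulation controls.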
15-hLO inh = qHTS Assay for Inhibitors of 15-hLO (15-human lipoxygenase); Polyunsaturated fatty acid lipoxygenase ALOX15 (Homo sapiens), P16050; purified 15hLO-1, xylenol orange hydroperoxide absorbance; Potency, µM (highest dose often 57.1 µM), inactives show at the highest dose activity change, negative = inhibition, usual class: inhibitors; 74,000 compounds, 1.4% hits; AID 887, 2007; further: nearly all actives have a fitted effect of over 55% in size
Target sequence (P16050 whole entry, looked up): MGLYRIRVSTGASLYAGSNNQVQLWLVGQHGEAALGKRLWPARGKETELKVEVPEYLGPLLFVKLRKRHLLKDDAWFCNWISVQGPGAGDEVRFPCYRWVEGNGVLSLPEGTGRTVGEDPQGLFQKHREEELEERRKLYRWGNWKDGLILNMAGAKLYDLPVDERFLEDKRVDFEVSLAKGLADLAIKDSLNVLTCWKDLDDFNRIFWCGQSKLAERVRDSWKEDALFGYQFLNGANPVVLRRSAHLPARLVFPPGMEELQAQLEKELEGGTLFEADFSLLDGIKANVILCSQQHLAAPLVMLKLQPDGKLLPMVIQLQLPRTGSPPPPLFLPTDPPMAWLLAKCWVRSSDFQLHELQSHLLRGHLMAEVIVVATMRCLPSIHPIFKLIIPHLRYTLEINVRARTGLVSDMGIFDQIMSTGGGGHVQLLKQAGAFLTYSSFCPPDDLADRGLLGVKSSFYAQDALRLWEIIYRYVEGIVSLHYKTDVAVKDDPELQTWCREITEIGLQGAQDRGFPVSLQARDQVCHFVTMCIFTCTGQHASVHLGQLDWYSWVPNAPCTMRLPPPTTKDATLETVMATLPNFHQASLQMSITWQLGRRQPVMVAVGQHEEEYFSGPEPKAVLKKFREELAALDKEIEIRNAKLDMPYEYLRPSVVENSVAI
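Purified human 15hLO-1 (40 nM) in 25 mM Hepes pH 7.5, 0.01% Triton X-100, preincubated 15 min RT with compound, then 50 uM arachidonic acid for 6 min. Hydroperoxide read by ferrous/xylenol orange, 30 min; 573/405 nm absorbance ratio gave progress.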
Bst PK mod = Pyruvate Kinase | purified pyruvate kinase, luminescence ATP production; ribose 5-phosphate activator present at AC10 | Potency, µM | 51,000 compounds, 1.2% hits; in the data active means potency below about 11 µM; inconclusive means mostly about 12 µM to 25 µM;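 the screen sought inhibitors and activators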;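 further: scaled between full activation by ribose 5 phosphate and full inhibition by luteolin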
Pol III holo inh = qHTS Assay for Inhibitors of DNA Polymerase III Holoenzyme System. reconstituted DNA polymerase III holoenzyme replication, biochemical. Potency, µM (top dose mostly 57.1 µM), without a hit: top-dose activity change, negative = inhibition. 71,000 compounds, 0.25% hits. AID 603, 2007
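Reconstituted *E. coli* holoenzyme (0.35 nM Pol III, 1 nM beta, 154 nM SSB, 2 nM primase) was preincubated with compound for 15 min at RT. Synthesis on 1.4 nM ssM13Gori ran 35 min, then was stopped with PicoGreen/EDTA and read as dsDNA fluorescence.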
Luciferase inh = qHTS Assay for Inhibitors of Firefly Luciferase. Potency, µM (titrated, usually from 57.1 µM), for the others: at the highest dose activity change, negative = inhibition, actives largely listed as inhibitors. 72,000 compounds, 2.2% hits. Luciferin 4-monooxygenase (Photinus pyralis), P08659. AID 411, 2009. purified firefly luciferase, luminescence, 8 min; further: nearly all actives have a fitted effect of over 40% in size
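qHTS concentration-response profiling: light output of P. pyralis luciferase with luciferin and 10 uM ATP, imidazole buffer pH 7.2. Read by luminescence after 8-min room-temperature incubation.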
Active calls of the source: *; i = inactive; ? = inconclusive; · = no result shown; ! = not confirmed by another sample; [ ] = another dose, or the depositor's remark. The list is not random: actives were taken first. Their share in the collection is about 6%. Unless noted, the call rests on the fitted dose curve; in most records, active means well fitted curve in the direction sought with a large enough effect; inconclusive means small, poorly fitted or top-dose-only effect, or another doubt; inactive means no such curve, though single readings can be large; an effect the other way counts as inactive or inconclusive. Unless noted, on the % scale 0 is the no-effect control and ±100 the full control effect; potency means the concentration at half of the fitted maximal effect.

SMILES | Tau filament bind | ERK AVP block | 15-hLO inh | Bst PK mod | Pol III holo inh | Luciferase inh
O=C1CCCC=C1[C@@H](O)CCOC(c1ccccc1)(c1ccccc1)c1ccccc1 | · | -5%[11.5 µM] | 15%[11.4 µM] | · | · | 0%[11.4 µM]
CCSc1ccc2c(c1)N(CCCN1CCN(C)CC1)c1ccccc1S2 | 4µM* | 5%[25.7 µM] | 3%[25.6 µM] | · | -3%[25.6 µM] | -6%[25.5 µM]
CN(Cc1ccccc1)c1nc2c(c(=O)[nH]c(=O)n2C)n1CCCc1ccccc1 | 12% | 35% | -23% | >57 | -2% | -1%
CCCCCCn1c(-c2ccco2)nc2oc3cc(OC)ccc3c(=O)c2c1=O | 3.2µM* | -22% | -26% | >57 | 7% | 0%
N#Cc1c(N)n[nH]c1-c1cc2c([nH]1)CCCC2 | -2% | -21% | -28% | 6.3* | 0% | -5%
CCN1C(=O)[C@@H]2[C@H]3C(=CC[C@@H]2C1=O)C1(OCCCO1)[C@H]1O[C@@H]1[C@H]3O | · | 15%[11.5 µM] | ? | · | · | -2%[11.4 µM]
COCC#Cc1ccc(C2C(C)CCC3C(=O)N4C(CCC(C)C4c4ccc(C#CCOC)cc4)C(=O)N32)cc1 (configuration not stated) | · | 5%[11.5 µM] | 3%[11.4 µM] | · | · | ·
COc1ccccc1CN1CCC2(CC1)CCN(S(=O)(=O)c1ccccc1)CC2 | -2% | -1% | 4% | · | 1% | 2%[11.4 µM]
O=C(Nc1nc2c(s1)CCCC2)C1COc2ccccc2O1 (configuration not stated) | 0% | · | -11% | · | 7% | 10µM*
CC(=O)OCCC(C)CCC=C(C)C (configuration not stated) | · | 15% | 10µM* | · | · | ·
Cc1ccc2c(c1)N[C@H](c1ccc(C(=O)O)cc1)c1cccn1-2 | 15%[11.4 µM] | 24%[11.5 µM] | 10%[11.4 µM] | · | -14%[11.4 µM] | 2%[11.4 µM]
O=S1(=O)c2cccc3cccc(c23)N1Cc1nnc(-c2ccccc2Br)o1 | 25% | 5% | -6% | 2.1* | 15% | 3%
O=C(O)c1ccc(NS(=O)(=O)c2cccc3ccccc23)cc1 | · | · | 5% | · | · | ·
OC(CCN1CCCC1)(c1ccccc1)C1CCCCC1 (configuration not stated) | · | -12% | 4% | >26 | · | 0%[25.5 µM]
Cc1cc(NC(=O)CCCC(=O)NCc2cccs2)no1 | 164% | ? | 20µM* | · | ? | -5%
C=CCNc1ncnc2c1cnn2-c1ccc(OC)cc1 | · | · | -4% | · | · | ·
Clc1ccc(Sc2oc(/C=N/n3cnnc3)cc2Br)cc1 | 5µM* | 28% | -14%[11.4 µM] | · | -3%[11.4 µM] | 0%
O=C(Nc1cccnc1)Nc1ccc2c(c1)OCO2 | -4% | -15% | 0% | · | -1% | 16µM*
CCOCCO | 8% | 6% | -5% | · | -1% | ·
Cc1ccc(OCc2nnc(SCc3nc4ccccc4[nH]3)n2Cc2ccco2)cc1 | -7% | 32µM* | 5% | >57 | 2% | -3%
Cc1nc2sc(-c3ccccc3)cc2c(=O)n1-n1cccc1 | 51% | -9% | -9% | >57 | -6% | 20µM*
O=C1Nc2cccnc2Sc2ccccc21 | -4% | 6% | 16µM* | >57 | -4% | -1%
CCOc1cc(C(=O)Nc2ccc3c(c2)OCO3)ccc1OC(F)F | -13% | 20µM* | -26% | >11 | -10% | -11%
COc1cccc2cc(-c3cn4cccc(C)c4n3)c(=O)oc12 | -6% | -27% | 6% | >57 | 0% | -7%
O=c1cc(-c2ccc(O)cc2)oc2cc(O)ccc12 | · | ? | -19% | · | · | ·
SMILES | Tau filament bind | ERK AVP block | 15-hLO inh | Bst PK mod | Pol III holo inh | Luciferase inh
O=C1C2=C(Nc3cc([N+](=O)[O-])ccc3N2)O[C@@H]1c1ccc([C@H]2OC3=C(Nc4ccc([N+](=O)[O-])cc4N3)C2=O)cc1 | ? | 3%[11.5 µM] | ? | · | -5%[11.4 µM] | -10%[11.4 µM]
COc1cc(/C=C\C(=O)N2CCC=CC2=O)cc(OC)c1OC | 0%[25.6 µM] | -24%[25.7 µM] | 12%[25.6 µM] | · | -3%[25.6 µM] | 3%[25.5 µM]
COC(=O)CSc1nsc(SCC(=O)OC)c1C#N | -1% | 16µM* | -3% | >57 | 2% | 0%
COCOc1ccc(Br)cc1C(=O)[C@H]1O[C@H]1c1cccc(OC)c1 | · | 9%[11.5 µM] | 15%[11.4 µM] | · | · | 2%[11.4 µM]
COc1ccccc1OCc1ccc(C(=O)NC(C)(C)C)o1 | 0% | 23% | -4% | >57 | -3% | 1%
C[C@H]1C=C2C=C[C@H](C)[C@H](CC[C@@H]3C[C@@H](O)CC(=O)O3)[C@H]2[C@@H](OC(=O)[C@@H](C)CCO)C1 | ? | 12% | ? | · | -4% | 0%
COc1ccc(OC)c(Nc2nc(-c3sc(C)nc3C)cs2)c1 | -21% | ? | -13% | · | -4% | 1%
Cn1cccc1C(=O)N1CCC[C@@]2(CCN(c3ccncc3)C2)C1 | 14% | -17% | 5% | · | -4% | 0%[11.4 µM]
CCOC(=O)c1c(C)[nH]c(C(=O)COC(=O)C2CC2C)c1C (configuration not stated) | 1% | -2% | 6% | i | -1% | 10µM*
COc1ccc(-c2cc(C(=O)Nc3ccc(C)cc3)no2)cc1 | -2% | 11% | 6% | >57 | 2% | 5%
Cc1sc2nc3c4ccccc4c(NCc4ccco4)nn3c(=O)c2c1C | 53% | ? | -18% | 2* | -5% | ?
O=C1C(Cl)=C(N2CCCCC2)C(=O)N1c1ccccc1Cl | 4% | 27% | ? | · | 0% | 3%
O=c1c[n+](CCCC[n+]2cc(=O)o[nH]2)[nH]o1 | 6%[11.4 µM] | -5%[11.5 µM] | -2%[11.4 µM] | · | -4%[11.4 µM] | 2%[11.4 µM]
CCN(CC)c1ccc(N)cc1 | 13µM* | ? | -19% | · | -4% | ·
Cc1ccc2nc(-c3cccc(S(=O)(=O)N(C)C)c3)cn2c1 | 12% | -17% | -14% | i | -2% | 13µM*
O=C1NC(=S)S/C1=C1\Sc2ccccc2N1CCCS(=O)(=O)O | 48% | -22% | ? | 7.7* | -16% | 1%
COc1cccc(NC(=O)c2ccccc2-c2nc(-c3cccc(C)c3)no2)c1 | 60% | -19% | -9% | · | -8% | -19%
O=C1c2ccccc2CC[C@H]1CNCCc1ccc(O)cc1 | ? | 9% | 4%[25.6 µM] | · | -1% | -4%
Cc1cccc(C#Cc2ccccc2)n1 | ? | 10% | ? | · | -2% | 13µM*

Screening data (PubChem BioAssay)
